Results taken from ChEMBL document CHEMBL3433997, “St. Jude Leishmania screening dataset” (2016).
Where “and” joins values, the source holds several entries; their conditions need not be identical. Equal values may be shown once.

The molecules below were run against Hexose transporter 1 (Plasmodium falciparum) (UniProt O97467) (assay: ST_JUDE_LEISH: Cytotoxicity at 2uM final concentration against transgenic Leishmania Mexicana promastigotes LmPfHT that are glucose transport deficient and complemented with the Plasmodium falciparum hexose transporter. Activity is measured by DNA content using SYBR green in vitro).
Assay type: functional

Point of comparison: `CCn1c(-c2nonc2N)nc2c(-c3cccc(NC(=O)Nc4ccccc4Cl)c3)ncc(OCCCN)c21`, inhibition -1.1%. Against it:
- COc1ccc(-c2cnc(N)c(-c3ccc(C(N)=O)cc3)c2)cc1OC — higher, 3.4%
- CCOc1ccc(OCC)c(N2CCN(CCCCNC(=O)c3ccc(NC(=O)c4ccc(Cl)cc4)cc3)CC2)c1 — higher, 3.28%
- COc1ccc(NCCCNc2ccnc3ccccc23)cc1 — higher, 4.48%
- COc1ccc(CCNC(C)Cc2ccc(C(=O)Nc3ccc(CC(C)NCCc4cccc(Cl)c4)cc3)cc2)cc1 (stereo not given) — higher, 13%
- Cn1cc(C(=O)Nc2cccc(-c3cccc(-c4nc5cc(F)ccc5[nH]4)c3)c2)n(C)c1=O — higher, 5.98%
- COc1ccc2c(c1)CC(C)(C)NC2CCCCCCCCC1NC(C)(C)Cc2cc(OC)ccc21 (stereo not given) — higher, 2.26%
- O=C(NCC1CCN(Cc2ccc3c(c2)OCCO3)C1)c1cc(-c2cccc(C(F)(F)F)c2)cs1 (stereo not given) — higher, -0.91%
- Nc1nc(N)c2c(ccc3nn(S(=O)(=O)N4CCCC4)cc32)n1 — higher, 4.05%
- Cc1cc(Nc2ncc3c(n2)N(C2CCC2)CC3)ccc1N1CCN(C)CC1 — higher, 1.15%
- COc1ccc(-n2ncc(C(=O)N3CCC4(C3)C(=O)N(c3ccccc3)c3ccccc34)c2C)cc1 (stereo not given) — higher, 2.74%
- CC(=O)Nc1ccc(OCCCCCOc2ccc(NC(C)=O)cc2Cl)c(Cl)c1 — higher, 1.52%
- Clc1cccc(C=NNc2nc(=Nc3ccccc3)[nH]c(=Nc3ccccc3)[nH]2)c1 — higher, 5.13%
- Cn1cccc1C(=O)C(=O)Nc1cccc(-c2ccc(-c3nc4cc(C(F)(F)F)ccc4[nH]3)cc2)c1 — higher, 2.42%
- CCOc1ccc(C(=O)Nc2nonc2-c2ccc(OC)c(OC)c2)cc1 — higher, 1.82%
- Cc1cccc2nc(-c3cccc(-c4cccc(NC(=O)C5CC(=O)Nc6ccccc65)c4)c3)[nH]c12 (stereo not given) — lower, -1.8%
- c1cc(CNCCN2CCNCC2)cc(-c2cccc(-c3nc4ccccc4[nH]3)c2)c1 — higher, 1.4%
- CC(Oc1cccc(Cl)c1)C(=O)N1CCc2ccccc21 (stereo not given) — lower, -1.34%
- CCC(C)(C)NC(=O)C(c1cccc(OC)c1)N(C(=O)CNC(=O)c1cccs1)c1ccc2c(c1)OCCO2 (stereo not given) — higher, 6.4%
- CCNc1cc(C(=O)N[C@@H](Cc2ccccc2)[C@H](O)CNC(C)(C)c2cccc(OC)c2)cc(N2CCCC2=O)c1 — higher, 1.76%
- Cc1ccc2c(-c3ccc([N+](=O)[O-])o3)cc(C)nc2c1 — higher, 46.4%
- CC1(C)NC(N)=NC(=N)N1OCCCOc1c(Cl)cc(Cl)cc1Cl — higher, 0.14%
- COc1ccc2nc(C)cc(Nc3ccc(Cl)c(Cl)c3)c2c1 — higher, 14.2%
- Cc1nc2nc(N)nc(N)c2c(C)c1Cc1ccccc1Br — higher, 14.9%
- O=C(Nc1cccc(-c2ccc(CN3CCCC3)cc2)c1)c1cccc(Cl)c1 — higher, 0.05%
- CCN(CCCN1CCCCC1)c1cc(C)nc(Nc2ccc(C)c(Cl)c2)n1 — higher, 2.33%
- O=C(CCNc1ccnc(NCCc2ccc(F)cc2)n1)Nc1ccccc1 — higher, 4.56%
- Cc1cccc2nc(-c3cccc(-c4ccc(NC(=O)c5c[nH]cn5)cc4)c3)[nH]c12 — higher, -0.73%
- O=C(c1ccc([N+](=O)[O-])o1)N1CCN(c2ccccc2)CC1 — higher, 1.95%
- Nc1ccc2[nH]cc(C3CCN(CC4CCC(NC(=O)/C=C/c5ccccc5Cl)CC4)CC3)c2n1 (stereo not given) — higher, 3.23%
- CN1CCN(CCCN(Cc2csc(-c3ccc(CNCc4ccccc4)cc3)n2)C(=O)Nc2cc(Cl)cc(Cl)c2)CC1 — higher, 6.74%
- CC(=O)C1=NN(c2ccc(Cl)cc2)C(c2cccs2)N1c1ccccc1 (stereo not given) — higher, 0.36%
- COc1ccccc1Cn1ccnc1SCC(=O)Nc1cccc(C(F)(F)F)c1 — higher, 0.38%
- COc1ccc(N2CCN(CCCCNC(=O)c3ccc(NC(=O)c4cc(C(F)(F)F)cc(C(F)(F)F)c4)cc3)CC2)c(OC)c1 — higher, 1.33%
- Cc1cc(N)cc2nc(-c3ccc(N)cc3)[nH]c12 — higher, 2.43%
- CN(C)CCCOc1ccc(-c2csc(NC(=N)NCc3ccccc3)n2)cc1 — higher, 6.08%
- c1ccc(-c2cc(NCCNc3cc(-c4ccccc4)nc4ccccc34)c3ccccc3n2)cc1 — higher, 6.2%
- Nc1nc(O)c2cc(CN(C=O)c3ccc(C(=O)N[C@@H](CCC(=O)O)C(=O)O)cc3)ccc2n1 — higher, 4.17%
- COC(=O)COc1cc(C(=O)NCCCCN2CCC(c3ccc4c(c3OC)CCCC4)CC2)ccc1-c1ccc(Cl)cc1 — higher, 2.65%

For `CCC(CC(NCCCCNC(=O)c1ccc(NC(=O)c2ccc(Cl)cc2)cc1)c1ccccc1)c1ccccc1OC` (stereo not given), the inhibition was 1.83% and 1.71%.

These molecules were tested against Glucose transporter (Leishmania mexicana) (UniProt O61059) (assay: ST_JUDE_LEISH: Cytotoxicity at 2uM final concentration against transgenic Leishmania Mexicana promastigotes LmGT2 that are glucose transport deficient and complemented with the L. Mexicana glucose transporter 2. Activity is measured by DNA content using SYBR green in vitro).
Assay type: functional

Point of comparison: `CN(C)CCCOc1ccc(-c2csc(NC(=N)NCc3ccccc3)n2)cc1`, inhibition 3.86%. Against it:
- COc1ccc(-c2cnc(N)c(-c3ccc(C(N)=O)cc3)c2)cc1OC — higher, 5.07%
- CCOc1ccc(OCC)c(N2CCN(CCCCNC(=O)c3ccc(NC(=O)c4ccc(Cl)cc4)cc3)CC2)c1 — lower, 3.45%
- COc1ccc(NCCCNc2ccnc3ccccc23)cc1 — lower, 1.73%
- COc1ccc(CCNC(C)Cc2ccc(C(=O)Nc3ccc(CC(C)NCCc4cccc(Cl)c4)cc3)cc2)cc1 (stereo not given) — lower, 0.32%
- Cn1cc(C(=O)Nc2cccc(-c3cccc(-c4nc5cc(F)ccc5[nH]4)c3)c2)n(C)c1=O — higher, 5.83%
- COc1ccc2c(c1)CC(C)(C)NC2CCCCCCCCC1NC(C)(C)Cc2cc(OC)ccc21 (stereo not given) — lower, 0.77%
- O=C(NCC1CCN(Cc2ccc3c(c2)OCCO3)C1)c1cc(-c2cccc(C(F)(F)F)c2)cs1 (stereo not given) — lower, 2.27%
- Nc1nc(N)c2c(ccc3nn(S(=O)(=O)N4CCCC4)cc32)n1 — higher, 4.06%
- Cc1cc(Nc2ncc3c(n2)N(C2CCC2)CC3)ccc1N1CCN(C)CC1 — lower, 1.26%
- COc1ccc(-n2ncc(C(=O)N3CCC4(C3)C(=O)N(c3ccccc3)c3ccccc34)c2C)cc1 (stereo not given) — lower, 0.94%
- CC(=O)Nc1ccc(OCCCCCOc2ccc(NC(C)=O)cc2Cl)c(Cl)c1 — lower, 1.13%
- Clc1cccc(C=NNc2nc(=Nc3ccccc3)[nH]c(=Nc3ccccc3)[nH]2)c1 — lower, 3.05%
- Cn1cccc1C(=O)C(=O)Nc1cccc(-c2ccc(-c3nc4cc(C(F)(F)F)ccc4[nH]3)cc2)c1 — lower, -0.4%
- CCOc1ccc(C(=O)Nc2nonc2-c2ccc(OC)c(OC)c2)cc1 — lower, 0.47%
- Cc1cccc2nc(-c3cccc(-c4cccc(NC(=O)C5CC(=O)Nc6ccccc65)c4)c3)[nH]c12 (stereo not given) — higher, 5.82%
- c1cc(CNCCN2CCNCC2)cc(-c2cccc(-c3nc4ccccc4[nH]3)c2)c1 — lower, 0.14%
- CC(Oc1cccc(Cl)c1)C(=O)N1CCc2ccccc21 (stereo not given) — lower, -1.29%
- CCC(C)(C)NC(=O)C(c1cccc(OC)c1)N(C(=O)CNC(=O)c1cccs1)c1ccc2c(c1)OCCO2 (stereo not given) — higher, 6.92%
- CCNc1cc(C(=O)N[C@@H](Cc2ccccc2)[C@H](O)CNC(C)(C)c2cccc(OC)c2)cc(N2CCCC2=O)c1 — lower, -0.62%
- Cc1ccc2c(-c3ccc([N+](=O)[O-])o3)cc(C)nc2c1 — higher, 7.05%
- CC1(C)NC(N)=NC(=N)N1OCCCOc1c(Cl)cc(Cl)cc1Cl — lower, -2.41%
- CCn1c(-c2nonc2N)nc2c(-c3cccc(NC(=O)Nc4ccccc4Cl)c3)ncc(OCCCN)c21 — lower, -0.34%
- COc1ccc2nc(C)cc(Nc3ccc(Cl)c(Cl)c3)c2c1 — higher, 17.3%
- Cc1nc2nc(N)nc(N)c2c(C)c1Cc1ccccc1Br — higher, 6.78%
- O=C(Nc1cccc(-c2ccc(CN3CCCC3)cc2)c1)c1cccc(Cl)c1 — lower, 0.25%
- CCN(CCCN1CCCCC1)c1cc(C)nc(Nc2ccc(C)c(Cl)c2)n1 — lower, 1.16%
- O=C(CCNc1ccnc(NCCc2ccc(F)cc2)n1)Nc1ccccc1 — lower, 3.24%
- Cc1cccc2nc(-c3cccc(-c4ccc(NC(=O)c5c[nH]cn5)cc4)c3)[nH]c12 — lower, -1.26%
- O=C(c1ccc([N+](=O)[O-])o1)N1CCN(c2ccccc2)CC1 — lower, 1.09%
- Nc1ccc2[nH]cc(C3CCN(CC4CCC(NC(=O)/C=C/c5ccccc5Cl)CC4)CC3)c2n1 (stereo not given) — lower, 2.48%
- CN1CCN(CCCN(Cc2csc(-c3ccc(CNCc4ccccc4)cc3)n2)C(=O)Nc2cc(Cl)cc(Cl)c2)CC1 — higher, 7.7%
- CC(=O)C1=NN(c2ccc(Cl)cc2)C(c2cccs2)N1c1ccccc1 (stereo not given) — lower, 0.54%
- COc1ccccc1Cn1ccnc1SCC(=O)Nc1cccc(C(F)(F)F)c1 — lower, -0.75%
- COc1ccc(N2CCN(CCCCNC(=O)c3ccc(NC(=O)c4cc(C(F)(F)F)cc(C(F)(F)F)c4)cc3)CC2)c(OC)c1 — lower, 1.33%
- Cc1cc(N)cc2nc(-c3ccc(N)cc3)[nH]c12 — lower, 1.68%
- c1ccc(-c2cc(NCCNc3cc(-c4ccccc4)nc4ccccc34)c3ccccc3n2)cc1 — higher, 15.2%
- Nc1nc(O)c2cc(CN(C=O)c3ccc(C(=O)N[C@@H](CCC(=O)O)C(=O)O)cc3)ccc2n1 — lower, 2.98%
- COC(=O)COc1cc(C(=O)NCCCCN2CCC(c3ccc4c(c3OC)CCCC4)CC2)ccc1-c1ccc(Cl)cc1 — lower, 1.4%

`CCC(CC(NCCCCNC(=O)c1ccc(NC(=O)c2ccc(Cl)cc2)cc1)c1ccccc1)c1ccccc1OC` (stereo not given) was tested, and the inhibition was 1.46% and -1.08%.
